# Laboratory results: the supplement of paper PMC8728848
# This is one part of a sample in which the strongest signals are shown more often than they occur.
# Key:
# Assay in all cases: glycan array binding signal (z-score within array); higher = stronger binding
# Details in all cases: glycan notation: IUPAC condensed, linker removed
# [1] = biological target: GlcNAc(b1-2)Man(a1-3)[GlcNAc(b1-2)Man(a1-6)]Man(b1-4)GlcNAc(b1-4)GlcNAc
# Procedure, shortened: (§1)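 The binding signal is a Z-score computed within each array and averaged over linkers. Arrays of the same protein sequence at different concentrations or buffers were also averaged together. Data originate from 3228 arrays in the Consortium for Functional Glycomics database, kept only where the protein sequence was available.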
# GlcNAc(b1-3)Gal(b1-4)Glc = biological target: GlcNAc(b1-3)Gal(b1-4)Glc
# Procedure, shortened: as §1
# [2] = biological target: GlcNAc(b1-3)Gal(b1-4)GlcNAc(b1-3)Gal(b1-4)GlcNAc(b1-3)Gal(b1-4)GlcNAc(b1-2)[GlcNAc(b1-3)Gal(b1-4)GlcNAc(b1-3)Gal(b1-4)GlcNAc(b1-3)Gal(b1-4)GlcNAc(b1-6)]Man(a1-6)[GlcNAc(b1-3)Gal(b1-4)GlcNAc(b1-3)Gal(b1-4)GlcNAc(b1-3)Gal(b1-4)GlcNAc(b1-2)Man(a1-3)]Man(b1-4)GlcNAc(b1-4)[Fuc(a1-6)]GlcNAc
# Procedure, shortened: as §1
# [3] = biological target: GlcNAc(b1-3)Gal(b1-4)GlcNAc(b1-6)[Gal(b1-3)]GalNAc
# Procedure, shortened: as §1
# Kdn(a2-3)Gal(b1-3)GalNAc = biological target: Kdn(a2-3)Gal(b1-3)GalNAc
# Procedure, shortened: as §1
# Man(a1-3)[Man(a1-6)]Man = biological target: Man(a1-3)[Man(a1-6)]Man
# Procedure, shortened: as §1
# [4] = biological target: Man(a1-3)[Man(a1-6)]Man(a1-6)[Man(a1-3)]Man
# Procedure, shortened: as §1
# [5] = biological target: Neu5Ac(a2-3)Gal(b1-3)GalNAc(b1-3)Gal(b1-4)GlcNAc
# Procedure, shortened: as §1
# [6] = biological target: Neu5Ac(a2-3)Gal(b1-3)GlcNAc(b1-2)Man(a1-3)[Neu5Ac(a2-3)Gal(b1-3)GlcNAc(b1-2)Man(a1-6)]Man(b1-4)GlcNAc(b1-4)GlcNAc
# Procedure, shortened: as §1
# [7] = biological target: Neu5Ac(a2-3)Gal(b1-3)[Fuc(a1-4)]GlcNAc
# Procedure, shortened: as §1
# [8] = biological target: Neu5Ac(a2-3)Gal(b1-3)[Neu5Ac(a2-6)]GlcNAc(b1-3)[Fuc(a1-3)[Gal(b1-4)]GlcNAc(b1-6)]Gal(b1-4)Glc
# Procedure, shortened: as §1
# Neu5Ac(a2-3)Gal(b1-4)Glc = biological target: Neu5Ac(a2-3)Gal(b1-4)Glc
# Procedure, shortened: as §1
# [9] = biological target: Neu5Ac(a2-3)Gal(b1-4)GlcNAc(b1-2)Man
# Procedure, shortened: as §1
# [10] = biological target: Neu5Ac(a2-3)Gal(b1-4)GlcNAc(b1-3)Gal(b1-4)GlcNAc(b1-2)Man(a1-3)[Neu5Ac(a2-3)Gal(b1-4)GlcNAc(b1-3)Gal(b1-4)GlcNAc(b1-2)Man(a1-6)]Man(b1-4)GlcNAc(b1-4)GlcNAc
# Procedure, shortened: as §1
# [11] = biological target: Neu5Ac(a2-3)Gal(b1-4)GlcNAc(b1-3)Gal(b1-4)GlcNAc(b1-3)Gal(b1-4)GlcNAc
# Procedure, shortened: as §1
# [12] = biological target: Neu5Ac(a2-3)Gal(b1-4)GlcNAc(b1-3)Gal(b1-4)GlcNAc(b1-3)Gal(b1-4)GlcNAc(b1-2)Man(a1-3)[Neu5Ac(a2-3)Gal(b1-4)GlcNAc(b1-3)Gal(b1-4)GlcNAc(b1-3)Gal(b1-4)GlcNAc(b1-2)Man(a1-6)]GalNAc
# Procedure, shortened: as §1
# [13] = biological target: Neu5Ac(a2-3)Gal(b1-4)GlcNAc(b1-6)[Neu5Ac(a2-3)Gal(b1-3)]GalNAc
# Procedure, shortened: as §1
# [14] = biological target: Neu5Ac(a2-3)Gal(b1-4)[Fuc(a1-3)]GlcNAc
# Procedure, shortened: as §1
# [15] = biological target: Neu5Ac(a2-3)Gal6S(b1-4)[Fuc(a1-3)]GlcNAc
# Procedure, shortened: as §1
# Neu5Ac(a2-6)Gal = biological target: Neu5Ac(a2-6)Gal
# Procedure, shortened: as §1
# [16] = biological target: Neu5Ac(a2-6)Gal(b1-4)GlcNAc(b1-2)Man(a1-6)[Gal(b1-4)GlcNAc(b1-2)Man(a1-3)]Man(b1-4)GlcNAc(b1-4)GlcNAc
# Procedure, shortened: as §1
# [17] = biological target: Neu5Ac(a2-6)Gal(b1-4)GlcNAc(b1-2)[Neu5Ac(a2-6)Gal(b1-4)GlcNAc(b1-4)]Man(a1-3)[GlcNAc(b1-4)][Neu5Ac(a2-6)Gal(b1-4)GlcNAc(b1-2)[Neu5Ac(a2-6)Gal(b1-4)GlcNAc(b1-6)]Man(a1-6)]Man(b1-4)GlcNAc(b1-4)GlcNAc
# Procedure, shortened: as §1
# [18] = biological target: Neu5Ac(a2-6)Gal(b1-4)GlcNAc(b1-3)Gal(b1-4)GlcNAc(b1-2)Man(a1-3)[Neu5Ac(a2-6)Gal(b1-4)GlcNAc(b1-3)Gal(b1-4)GlcNAc(b1-2)Man(a1-6)]GalNAc
# Procedure, shortened: as §1
# [19] = biological target: Neu5Ac(a2-6)Gal(b1-4)GlcNAc(b1-3)Gal(b1-4)GlcNAc(b1-3)Gal(b1-4)GlcNAc
# Procedure, shortened: as §1
# [20] = biological target: Neu5Ac(a2-6)Gal(b1-4)GlcNAc(b1-3)Gal(b1-4)GlcNAc(b1-3)Gal(b1-4)GlcNAc(b1-2)Man(a1-3)[Neu5Ac(a2-6)Gal(b1-4)GlcNAc(b1-3)Gal(b1-4)GlcNAc(b1-3)Gal(b1-4)GlcNAc(b1-2)Man(a1-6)]GalNAc
# Procedure, shortened: as §1
# [21] = biological target: Neu5Ac(a2-6)Gal(b1-4)GlcNAc(b1-3)Gal(b1-4)GlcNAc(b1-3)[Neu5Ac(a2-6)Gal(b1-4)GlcNAc(b1-3)Gal(b1-4)GlcNAc(b1-6)]GalNAc
# Procedure, shortened: as §1
# [22] = biological target: Neu5Ac(a2-6)Gal(b1-4)GlcNAc(b1-3)Gal(b1-4)[Fuc(a1-3)]GlcNAc(b1-3)Gal(b1-4)[Fuc(a1-3)]GlcNAc
# Procedure, shortened: as §1
# [23] = biological target: Neu5Ac(a2-8)Neu5Ac(a2-8)Neu5Ac(a2-3)[Gal(b1-3)GalNAc(b1-4)]Gal(b1-4)Glc
# Procedure, shortened: as §1
# Neu5Ac(b1-6)GalNAc = biological target: Neu5Ac(b1-6)GalNAc
# Procedure, shortened: as §1
# [24] = biological target: Neu5Gc(a2-8)Neu5Gc(a2-3)Gal(b1-4)GlcNAc(b1-3)Gal(b1-4)GlcNAc
# Procedure, shortened: as §1
binder,measurement,setting,value
"LTL (Lotus tetragonolobus), P19664 (protein) VSFNYTEFKDDGSLILQGDAKIWTDGRLAMPTDPLVNNPKTTRSAGRALYATPVPIWDSATGNVASFVTSFNFLFVIRELKYTPTDGLVFFLAPVGTEIPSGSTGGFLGIFDGSNGFNQFVAVEFDSYHNIWDPKSLRSSHVGIDVNSIMSLKAVNWNRVSGSLEKATIIYDSQTNILSVVMTSQNGQITTIYGTIDLKTVLPEKVSVGFSATTGNPEREKHDIYSWSFTSTLKEPEEQA",glycan array binding signal (z-score),[1],-0.3
same,glycan array binding signal (z-score),GlcNAc(b1-3)Gal(b1-4)Glc,-0.196
same,glycan array binding signal (z-score),[2],0.185
same,glycan array binding signal (z-score),[3],-0.142
same,glycan array binding signal (z-score),Kdn(a2-3)Gal(b1-3)GalNAc,0.043
same,glycan array binding signal (z-score),Man(a1-3)[Man(a1-6)]Man,-0.207
same,glycan array binding signal (z-score),[4],0.02
same,glycan array binding signal (z-score),[5],-0.26
same,glycan array binding signal (z-score),[6],-0.099
same,glycan array binding signal (z-score),[7],0.005
same,glycan array binding signal (z-score),[8],-0.123
same,glycan array binding signal (z-score),Neu5Ac(a2-3)Gal(b1-4)Glc,-0.023
same,glycan array binding signal (z-score),[9],0.022
same,glycan array binding signal (z-score),[10],2.77
same,glycan array binding signal (z-score),[11],-0.035
same,glycan array binding signal (z-score),[12],5.64
same,glycan array binding signal (z-score),[13],-0.237
same,glycan array binding signal (z-score),[14],-0.31
same,glycan array binding signal (z-score),[15],2.84
same,glycan array binding signal (z-score),Neu5Ac(a2-6)Gal,-0.162
same,glycan array binding signal (z-score),[16],-0.242
same,glycan array binding signal (z-score),[17],-0.15
same,glycan array binding signal (z-score),[18],1.11
same,glycan array binding signal (z-score),[19],-0.226
same,glycan array binding signal (z-score),[20],2.02
same,glycan array binding signal (z-score),[21],3.76
same,glycan array binding signal (z-score),[22],-0.039
same,glycan array binding signal (z-score),[23],0.131
same,glycan array binding signal (z-score),Neu5Ac(b1-6)GalNAc,-0.326
same,glycan array binding signal (z-score),[24],-0.15
